Source: PubChem BioAssay
Sampled rows, rich in hits. Any-hit rate of the full collection: about 12%.
HP1b binding inh = HTS for Inhibitors of HP1-beta Chromodomain Interactions with Methylated Histone Tails. AID 540317, 2011. Potency, µM (highest dose often 114 µM), without a hit: at the highest dose activity change, negative = inhibition, usual class: inhibitors. AlphaScreen HP1-beta / biotin-H3K9me3 peptide binding. hit rate 0.56% among 390,000. Chromobox protein homolog 1 (Homo sapiens), P83916; note: nearly all actives have a fitted effect of over 70% in size
Target sequence (P83916 whole entry, looked up): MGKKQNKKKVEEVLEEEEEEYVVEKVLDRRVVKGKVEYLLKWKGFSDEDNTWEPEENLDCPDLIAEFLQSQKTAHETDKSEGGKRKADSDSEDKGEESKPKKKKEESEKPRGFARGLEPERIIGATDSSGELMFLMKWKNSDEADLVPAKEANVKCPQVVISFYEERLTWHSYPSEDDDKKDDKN
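AlphaScreen: HP1-beta (50 nM) preformed 30 min with biotin-H3(1-18)K9me3 peptide (50 nM) in PBS pH 7.4, 0.01% Tween-20. Compound added for 30 min at RT, then streptavidin donor/nickel chelate acceptor beads (10 ug/mL) for 30 min.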
Sfp PPTase inh = qHTS Assay for Inhibitors of Bacillus subtilis Sfp phosphopantetheinyl transferase (PPTase). hit rate 3.5% among 310,000. Biochemical Sfp PPTase activity, qHTS. AID 1490, 2009. Potency, µM, without a hit: largest response in the series, negative = inhibition, usual class: inhibitors. 4'-phosphopantetheinyl transferase ffp (Bacillus subtilis), Q9F4F7;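 note: the enzyme is Sfp with the accession as filed and its product quenches rhodamine fluorescence; 0% = enzyme reaction without inhibitor and -100% = no enzyme wells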
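With Hepes-Na pH 7.6 buffer containing 10 mM MgCl2, Sfp (15 nM) modified BHQ-2-YbbR (12.5 uM) using rhodamine-CoA (5 uM). Two reads 30 minutes apart at 525/598 nm yielded each well's rate.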
JMJD2A Tudor inh = qHTS Assay for Inhibitors of JMJD2A-Tudor Domain | AlphaScreen JMJD2A-Tudor / H3K4me3 peptide binding | Potency, µM (top dose mostly 114 µM), for inactives: at the highest dose activity change, negative = inhibition, hits mostly inhibitors | Lysine-specific demethylase 4A (Homo sapiens), O75164 | hit rate 4.4% among 390,000 | AID 504339, 2011; note: % is set by controls: 0 for no effect and ±100 for the full control effect; nearly all actives have a fitted effect of over 50% in size
L3MBTL1 inh = qHTS Assay for the Inhibitors of L3MBTL1; Lethal(3)malignant brain tumor-like protein 1 (Homo sapiens), Q9Y468; AlphaScreen L3MBTL1–H3K9me1 peptide binding; Potency, µM (series often up to 57.1 µM), without a hit: top-dose activity, negative = inhibition, hits mostly inhibitors; hit rate 0.66% among 230,000; AID 485360, 2010; note: % is set by controls: 0 for no effect and ±100 for the full control effect; nearly all actives have a fitted effect of over 60% in size
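AlphaScreen assay: L3MBTL1 (50 nM final) was preincubated 30 min at room temperature with biotinylated H3(1-15)K9me1 peptide (75 nM final), then 30 min with library compounds; streptavidin donor and nickel chelate acceptor beads (10 ug/mL final) added, 30 min dark.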
G9a block = qHTS Assay for Inhibitors of Histone Lysine Methyltransferase G9a; Histone-lysine N-methyltransferase EHMT2 (Homo sapiens), Q96KQ7; G9a H3K9 monomethylation, AlphaScreen, 2 h; Potency, µM (series often up to 102 µM), without a hit: top-dose activity, negative = inhibition, actives largely listed as inhibitors; hit rate 8.8% among 350,000; note: % is set by controls: 0 for no effect and ±100 for the full control effect; nearly all actives have a fitted effect of over 75% in size
Target sequence (Q96KQ7 913-1193 limits assumed): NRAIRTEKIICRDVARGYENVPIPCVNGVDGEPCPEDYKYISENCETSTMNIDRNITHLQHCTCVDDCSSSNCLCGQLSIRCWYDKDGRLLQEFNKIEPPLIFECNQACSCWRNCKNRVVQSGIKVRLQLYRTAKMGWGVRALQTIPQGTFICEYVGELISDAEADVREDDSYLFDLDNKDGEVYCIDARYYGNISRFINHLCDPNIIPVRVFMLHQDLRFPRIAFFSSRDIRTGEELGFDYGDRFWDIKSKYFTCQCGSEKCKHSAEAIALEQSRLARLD
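Quantitative HTS format: methyltransferase activity on a biotin-tagged H3K9 peptide is measured by AlphaScreen, using a rabbit anti-monomethyl-H3K9 antibody with streptavidin donor and anti-IgG acceptor beads. Final levels are 20 nM enzyme, 500 nM peptide, 20 uM SAM; 2 h RT.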
BAZ2B block = qHTS Assay for Inhibitors of BAZ2B; Potency, µM (highest dose often 114 µM), for the others: at the top dose activity change, negative = inhibition, hits mostly inhibitors; Bromodomain adjacent to zinc finger domain protein 2B (Homo sapiens), Q9UIF8; AlphaScreen BAZ2B-H3K14Ac peptide displacement; hit rate 4.4% among 360,000; AID 504333, 2011; note: % is set by controls: 0 for no effect and ±100 for the full control effect; nearly all actives have a fitted effect of over 60% in size
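AlphaScreen displacement of biotin-H3(5-23)K14Ac peptide (50 nM final) from BAZ2B (50 nM final) in PBS pH 7.4, 0.01% Tween-20; complex preformed 30 min RT, then compounds (top 110 uM) 30 min RT, beads 20 min dark.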
The depositor's hits bear a star; ? = inconclusive; · = not tested or not shown; ! = repeats disagree; [ ] = remark or other dose. Calls come from the whole dose curve; as a rule, active = well fitted curve in the direction sought with a large enough effect; inconclusive = small, poorly fitted or top-dose-only effect, or another doubt; inactive = no such curve, though single readings can be large; an effect the other way counts as inactive or inconclusive. Potency is the fitted concentration of half-maximal effect.

SMILES | HP1b binding inh | Sfp PPTase inh | JMJD2A Tudor inh | L3MBTL1 inh | G9a block | BAZ2B block
CCc1ccc(N(CC)C(=O)c2ccc3c(=O)n4c(nc3c2)CCCCC4)cc1 | 17% | · | -21% | · | 12%[59 µM] | -8%
O=C(c1cc2c(s1)-c1ccccc1OC2)N1CCN(c2ccccc2)CC1 | 21% | -7% | -13% | · | 1.1µM*! | 4%
N=C1S/C(=C\c2ccc(-c3cccc(Cl)c3)o2)C(=O)N1c1nccs1 | -15% | 35µM* | ? | ? | 3.5µM* | -31%
Cc1cccc(Cn2cc(C(=O)c3ccccc3)c(=O)c3cc4c(cc32)OCO4)c1 | 10% | · | -28% | · | -3%[59 µM] | -25%
COc1ccc(C(C(=O)OC(C)CN(C)C)c2ccccc2)cc1 (configuration not stated) | 7% | 8% | ? | -3% | -2%[59 µM] | -5%
COc1cccc(NC(=O)c2ccc(-c3ccccc3[N+](=O)[O-])o2)c1 | 23% | 45µM* | -27% | -8% | ? | ?
N#Cc1c(Cl)nc(-c2ccncc2)nc1-c1ccccc1 | 50% | -5% | ? | · | 28µM* | 79µM*
O=C(NC1(C(F)(F)F)N=C(c2ccccc2)N(Cc2ccccc2)C1=O)c1ccc(F)cc1 (configuration not stated) | 15% | · | -17% | · | 11%[59 µM] | -14%
COc1cccc2c1Oc1nc(-c3ccccc3)nc(SCC(=O)N3CCCCC3)c1C2 | 31% | · | -15% | · | -28%[59 µM] | -13%
CCN1CCCc2cc(CN(CCN3CCOCC3)C(=S)Nc3ccc(OC)cc3)ccc21 | 24% | 21% | -20% | · | 2%[59 µM] | -29%
COc1ccc(S(=O)(=O)NCCc2sc(-c3cccnc3)nc2C)c(F)c1 | 26%[57 µM] | · | -1% | · | 0%[59 µM] | 0%
O=C(c1ccc(S(=O)(=O)N2CCC(c3nc4ccccc4s3)CC2)cc1)N1CCOCC1 | 6% | ? | -15% | -1% | 40µM* | 5%
CCC(C)NCCOCCOc1ccccc1-c1ccccc1 (configuration not stated) | ? | -9% | 3.5µM* | -1% | 13µM* | 50µM*
Cc1ccc(-c2[nH]c(-c3ccc(C(=O)O)cc3)nc2-c2ccccc2)cc1 | -33% | -2% | ? | -13% | ? | ?
O=C(COC(=O)c1cc(-c2cccs2)nc2ccccc12)NCc1ccco1 | 0% | 22µM* | ? | ? | ? | ?
O=C(/C=C/c1c(C(=O)O)[nH]c2cc(Cl)cc(Cl)c12)Nc1ccccc1 | · | 22% | · | · | · | ·
COCCCNC(=O)C(=O)NCCCOC(C)C | 35% | 21% | 5.6µM* | 7% | 5%[59 µM] | -2%
Oc1ccccc1N1CCN(c2ncnc3scc(-c4ccccc4)c23)CC1 | -24% | 3% | ? | · | ? | -25%
O=C(CC1C(=O)NCCN1Cc1c(F)cccc1Cl)NC1CCCCCC1 (configuration not stated) | 4% | 22% | -3% | 0% | 0% | -2%
Cc1cccc(N=Nc2c(O)[nH]c3ccc(Br)cc23)c1 | 23% | 9% | -28% | · | 45µM* | -22%
O=c1cc(CN2CCN(S(=O)(=O)c3ccc4c(c3)OCCO4)CC2)c2ccc(O)cc2o1 | 9% | 1% | -21% | · | 50µM* | -11%
C=CCn1c(CCC(=O)O)ccc1-c1ccc(OC)cc1 | -7% | 0% | ? | -4%[11.4 µM] | ? | ?
COc1cccc(/C=C/C(=C2/C(=O)N(c3ccccc3)N=C2C)c2ccc(Br)cc2)c1OC | -21% | 9% | -31% | -3% | ? | 1.3µM*
COc1ccc(NC2=C(NC(C)=O)C(=O)c3ccccc3C2=O)cc1 | ? | 1% | -21% | · | ? | ?
Cc1ccccc1C(=O)Nc1nnc(S(=O)(=O)N(C)Cc2ccc(Cl)cc2)s1 | 37% | · | -6% | · | -28%[59 µM] | -7%
SMILES | HP1b binding inh | Sfp PPTase inh | JMJD2A Tudor inh | L3MBTL1 inh | G9a block | BAZ2B block
CCOC1=C/C(=C/c2c(N)n3nc(-c4ccccc4)sc3nc2=O)C=CC1=O | 1% | -22% | -32% | -30% | 40µM* | 40µM*
CC1CCN(c2cc(N)c(Cl)cc2[N+](=O)[O-])CC1 | -17% | 1% | ? | -5% | 50µM* | ?
COC(=O)c1scc(-c2ccc(C)cc2)c1S(=O)(=O)N1CCN(c2ccc(F)cc2)CC1 | ? | · | -28% | · | ? | -29%
COc1ccc(/C=C2/CCc3ccccc3C2=O)cc1OC | 20% | -15% | -12% | -10% | -1%[59 µM] | ?
CCN(CC)C(=O)CC(c1ccc2c(c1)OCO2)c1c(OC)cc(OC)c2ccc(=O)oc12 (configuration not stated) | 4% | -3% | -34% | · | -3%[59 µM] | -35%
CCc1ccc(NC(=O)N(Cc2ccc(C)cc2)Cc2cccn2-c2nnc(N3CCCC3=O)s2)cc1 | 3% | · | -29% | · | -11%[59 µM] | -11%
CCOc1ccc(NC(=O)c2c(NCc3cc(OC)c(OC)cc3OC)sc3c2CCCC3)cc1 | ? | · | 25µM* | · | 13µM* | 25µM*
CCOC(=O)NC(=O)COC(=O)c1cccc2ccccc12 | 26% | 12% | 3% | 15% | 12% | -3%
CCCCN(C(=O)CSc1nnc(-c2ccc(OC)cc2)n1CC)c1c(N)n(Cc2ccccc2)c(=O)[nH]c1=O | 14% | 16% | -14% | 2% | 5%[59 µM] | 8%
COc1ccccc1CCn1c(=O)c(-c2ccccc2)nc2cncnc21 | · | 2% | · | · | -7%[12.7 µM] | ·
